Hits are enriched below; roughly 3.4% of the tested compounds scored in any of these assays.
FBW7 activator – human FBW7 E3 ligase activation, primary screen; actives 0.13% (n = 650,000); normalized activity (activation), % at 26.1 µM; AID 1259310; Q969H0; AlphaScreen FBW7–phospho-cyclin E peptide binding, activator screen; in the data active means normalized activity above about 1.9%;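 further: purified mutant Fbw7 with reduced substrate affinity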
Target sequence (Q969H0 whole entry, looked up): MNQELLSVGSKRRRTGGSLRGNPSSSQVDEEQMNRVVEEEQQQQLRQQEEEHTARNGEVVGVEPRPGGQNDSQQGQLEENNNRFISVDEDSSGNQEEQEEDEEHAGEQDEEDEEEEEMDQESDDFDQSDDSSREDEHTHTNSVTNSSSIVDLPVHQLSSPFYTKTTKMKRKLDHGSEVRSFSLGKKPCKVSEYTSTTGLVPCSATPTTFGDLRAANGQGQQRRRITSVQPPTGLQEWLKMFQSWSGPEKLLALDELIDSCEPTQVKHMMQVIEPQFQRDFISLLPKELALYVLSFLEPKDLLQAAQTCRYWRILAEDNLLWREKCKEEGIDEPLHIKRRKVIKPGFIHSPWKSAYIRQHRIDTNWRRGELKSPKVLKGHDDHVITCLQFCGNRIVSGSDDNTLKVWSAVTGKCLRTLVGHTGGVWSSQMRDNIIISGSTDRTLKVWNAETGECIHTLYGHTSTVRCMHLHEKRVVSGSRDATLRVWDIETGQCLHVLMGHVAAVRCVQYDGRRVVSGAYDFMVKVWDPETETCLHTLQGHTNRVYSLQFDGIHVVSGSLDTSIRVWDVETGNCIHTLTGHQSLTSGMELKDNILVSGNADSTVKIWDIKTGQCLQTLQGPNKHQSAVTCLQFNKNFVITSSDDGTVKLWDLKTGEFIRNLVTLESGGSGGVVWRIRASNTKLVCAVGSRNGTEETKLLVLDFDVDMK
TEAD-YAP block – TEAD-YAP interaction inhibition; AID 1259422; inhibition, % at 9.12 µM; HEK-TIYL cells, TEAD-Gal4/YAP UAS-luciferase luminescence; actives 1.4% (n = 640,000); in the data active means inhibition above about 32%;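 further: 0% = median of test compound wells and 100% = reference inhibitor wells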
MITF primary – inhibitors of human MITF; AlphaScreen MITF homodimerization, bead proximity signal; O75030; inhibition, % at 2.6 µM; AID 1259374; actives 0.91% (n = 650,000); in the data active means inhibition above about 50%;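 further: 0% = vehicle wells with protein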
GPR151 ag – activators of human GPR151 | PathHunter beta-arrestin GPR151 cells, luminescence | activation, % at 11.2 µM | Q8TDV0 | actives 1% (n = 650,000); in the data active means activation above about 4.9%;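 further: 0% = median of compound wells and 100% = cells with positive control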
Numbers without * were called inactive.

SMILES	FBW7 activator	TEAD-YAP block	MITF primary	GPR151 ag
O=C(CCl)NCC1(c2ccccc2)CCCC1	2	58*	7	0
COc1ccccc1-c1nnc2sc(-c3cc(OC)c(OC)c(OC)c3)nn12	0	2	5	-1
O=C(Nc1ccc(O)cc1)c1cc2ccccn2n1	0	56*	6	-3
COc1ccc(CCNc2cc(C)nc(Oc3ccccc3)n2)cc1	0	35*	19	3
CC(=O)Nc1ccc2nc(SCC(=O)N3CCN(c4ccccc4)CC3)sc2c1	1	14	10	-1
COc1c(OC(C)=O)ccc(/C=N/NC(=O)COc2c(C)ccc(C)c2C)c1[N+](=O)[O-]	1	52*	7	2
O=C1OC(/C=C/c2ccc(Cl)cc2)=NC/1=C/c1ccc(F)cc1	0	6	10	-1
Cn1cc(C(=O)N2CCN(c3ccccc3Cl)CC2)c2ccccc2c1=O	0	43*	8	0
CC(C)(C)NC(=O)CSc1nc(-c2ccccc2)cs1	0	62*	-19	2
O=C1[C@@H]2C[C@H](NCc3sc4ccccc4c3Cl)CN2C(=O)[C@@H]2CCCN12	0	39*	2	-2
CCOc1cc(C(Nc2cccnc2)c2ccc3cccnc3c2O)ccc1O (stereo not drawn)	0	-2	5	2
O=C1NC(=O)C(=Cc2cc(O)c(O)c(Br)c2)C(=O)N1	0	4	58*	2
O=C(Nc1nc2c(s1)CCCC2)c1cc(Cl)sc1Cl	0	49*	17	-9
CS(=O)(=O)c1ncc(Cl)c(C(=O)C(C#N)c2nc3ccccc3s2)n1 (stereo not drawn)	0	74*	4	0
COc1ccc2oc(=O)c(-c3csc(Nc4cccc(C)c4)n3)cc2c1	0	-3	8	-2
O=C1NC(=O)C(=C2C(=O)N(Cc3ccccc3Cl)c3ccccc32)C(=O)N1	0	-2	-9	1
Cc1ccc(S(=O)(=O)N2CCN(Cc3cccc(C)c3)CC2)cc1	0	-6	3	0
CN(C)c1ccc(/C=N/NC(=O)c2cccc(O)c2)cc1	0	60*	-4	-6
CCNc1cc(C)nc(N2CCN(C(=O)c3c(F)cccc3Cl)CC2)n1	0	2	13	-1
CC(=O)O[C@H]1C(=O)[C@@]2(C)[C@H]([C@H](OC(=O)c3ccccc3)[C@]3(O)C[C@H](OC(=O)[C@H](O)[C@@H](NC(=O)c4ccccc4)c4ccccc4)C(C)=C1C3(C)C)[C@]1(OC(C)=O)CO[C@@H]1C[C@@H]2O	0	64*	24	-2
Cc1ccc(S(=O)(=O)Nc2ccccc2C(=O)Nc2nc3ccc(Br)cc3s2)cc1	0	55*	-16	1
CC1CCCCN1c1nc2c(c(=O)[nH]1)CCN(Cc1ccccn1)C2 (stereo not drawn)	0	13	8	-2
COCC(C)n1c(C)cc(C(=O)COC(=O)c2cccn2C)c1C (stereo not drawn)	0	67*	11	-2
COc1ccc(CNc2cc(C)nc(Nc3ccc(N4CCOCC4)cc3)n2)cc1	0	37*	8	2
COc1cccc(-c2cn3cc(-c4ccc(F)cc4)nc3n2C)c1	0	70*	1	1
SMILES	FBW7 activator	TEAD-YAP block	MITF primary	GPR151 ag
COc1cc(C2C(C#N)=C(N)N(c3ccc(C)cc3)C3=C2C(=O)CC(C)(C)C3)cc(OC)c1OC (stereo not drawn)	0	54*	-3	0
COc1ccc(N2C(N)=C(C#N)C(c3ccsc3)C3=C2CCCC3=O)cc1 (stereo not drawn)	0	45*	10	1
Cc1cccc(Nc2ncnc(N)c2[N+](=O)[O-])c1C	0	2	3	2
Cc1ccc(S(=O)(=O)Nc2ccccc2C(=O)Nc2nccs2)cc1	0	39*	21	0
CCOc1ccc(NC(=O)C2=C(C)NC(=O)NC2c2cccc(Cl)c2)cc1 (stereo not drawn)	0	-3	13	-1
Cc1ncn(-c2ccc(Nc3ncc4cccc(-c5cn[nH]c5C)c4n3)cc2)n1	0	45*	19	1
c1cncc(CNc2nc(Nc3ccc(-n4ccnc4)cc3)nc3c2ncn3-c2ccsc2)c1	0	55*	6	0
O=C(CSCc1ccc(Cc2ccc(CSCC(=O)Nc3ccccc3)cc2)cc1)Nc1ccccc1	0	35*	11	-1
COc1ccc(Cc2noc(-c3cc(-c4ccc(Cl)cc4)nc4ccccc34)n2)cc1OC	0	-6	-14	2
CCCOC(=O)C1=C(C)NC2=C(C(=O)CC(c3ccc(OC)c(OC)c3)C2)C1c1ccccc1F (stereo not drawn)	0	41*	-11	3
Cc1ccc(Nc2nnc(Sc3nnnn3-c3ccccc3)s2)cc1	1	53*	7	-1
O=C(CNC(=O)c1ccco1)N/N=C/c1ccc(OC(=O)c2ccc([N+](=O)[O-])cc2)cc1	0	6	7	1
O=C(Nc1cc(-c2ccccc2Oc2cccc(F)c2)ccn1)C1CCOC1 (stereo not drawn)	1	33*	50	2
Cc1cc(Nc2ccc(N3CCOCC3)cc2)nc(Nc2ccccn2)n1	0	12	8	3
O=C(Nc1cc(NC(=O)c2ccccc2)c(C(=O)O)cc1C(=O)O)c1ccccc1	0	-17	-7	-1
COCC(=O)NC1CC2CCC(C1)N2C(=S)Nc1ccccc1C(=O)OC (stereo not drawn)	0	-3	21	0
CCc1cccc2c1N=C/C2=C\c1c(O)n(Cc2ccco2)c(=O)[nH]c1=O	-1	15	58*	1
Cn1cnnc1SCC(=O)NC1=NN=C(c2ccccc2)CS1	-1	2	-2	0
O=C(O)C1Nc2c(O)ccc(Br)c2C2C=CCC12 (stereo not drawn)	0	2	86*	0
N#Cc1cccc(NC(=O)CCCc2ccccc2)c1	0	-41	-12	0
CCOc1ccc(C(=S)N2CCCC2)cc1	0	1	5	-1
Cc1cc(C)c2c(c1)-c1c(ssc1=S)C(C)(C)N2C(=O)C(C)C	0	17	52*	-1
O=C(CCC(=O)N/N=C/c1ccccc1Cl)N/N=C\c1ccccc1Cl	0	0	-7	-1
NC(=O)c1c(NC(=O)Cn2nc(C(F)(F)F)c3c2CCC3)sc2c1CCCC2	0	-2	0	2
COc1ccc(C(c2nnnn2C(C)C)N2CCN(c3ccccc3OC)CC2)cc1 (stereo not drawn)	0	-5	3	-1
COc1ccc(C(=O)N2CCN=C2SCc2cccc([N+](=O)[O-])c2)c(OC)c1	0	-12	8	0
COc1cc(OC)cc(C(=O)Nc2ccc(NC(=O)c3cc(OC)cc(OC)c3)cc2)c1	0	43*	1	1
c1ccc(-c2cc(N3CCN(c4ccccn4)CC3)nc(-c3ccccn3)n2)nc1	-1	71*	107*	1
C(=C\c1ccc2c(c1)OCCO2)/c1ccc2c(c1)OCCO2	1	97*	19	-10
